The values that follow come from publication PMC7862700, “An all-to-all approach to the identification of sequence-specific readers for epigenetic DNA modifications on cytosine”.

Assay in all cases: DAPPL (digital affinity profiling via proximity ligation, sequencing); 10 mM Tris-HCl pH 7.5, 50 mM NaCl, 1 mM DTT, 4% glycerol, room temperature, 30 min; GST-TFs on glutathione beads, 16-mer random dsDNA library, 0.1% formaldehyde crosslink after washing; high values mean tight binding
What all share (conditions): protein: recombinant; tags: N-terminal GST; dsDNA, one strand shown

The target in one assay is T1, FLI1 (Homo sapiens, UniProt Q01543 1-452).
T1 sequence: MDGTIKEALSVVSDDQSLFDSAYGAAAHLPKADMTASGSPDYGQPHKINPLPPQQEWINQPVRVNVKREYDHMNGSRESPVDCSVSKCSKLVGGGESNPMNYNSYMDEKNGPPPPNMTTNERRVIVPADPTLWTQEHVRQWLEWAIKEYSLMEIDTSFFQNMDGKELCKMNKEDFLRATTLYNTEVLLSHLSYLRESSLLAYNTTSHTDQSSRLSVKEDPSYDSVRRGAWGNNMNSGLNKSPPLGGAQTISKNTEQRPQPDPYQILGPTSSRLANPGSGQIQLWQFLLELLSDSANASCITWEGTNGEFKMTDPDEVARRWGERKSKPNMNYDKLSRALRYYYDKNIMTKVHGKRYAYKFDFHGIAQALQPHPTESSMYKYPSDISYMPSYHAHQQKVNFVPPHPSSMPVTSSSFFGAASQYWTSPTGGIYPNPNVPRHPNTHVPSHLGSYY
The gist of the method:
(§1)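 Human transcription factors fused to GST were expressed in yeast, captured on glutathione beads, given DNA barcodes and pooled with a GST-only negative control. Pools were incubated with 200 nmole of a 16-mer random double-stranded DNA library in Tris/NaCl/DTT/glycerol buffer at room temperature for 30 min. They were then washed, crosslinked with 0.1% formaldehyde, proximity-ligated (BsaI/T4 ligase, 1 h, 37 °C), PCR-amplified and sequenced on an Illumina NextSeq500. Binding signal is each 6-mer's read frequency for a factor divided by its frequency for the GST control.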

The target in the next assay is T2, GABPA (Homo sapiens, UniProt Q06546 1-454).
T2 sequence: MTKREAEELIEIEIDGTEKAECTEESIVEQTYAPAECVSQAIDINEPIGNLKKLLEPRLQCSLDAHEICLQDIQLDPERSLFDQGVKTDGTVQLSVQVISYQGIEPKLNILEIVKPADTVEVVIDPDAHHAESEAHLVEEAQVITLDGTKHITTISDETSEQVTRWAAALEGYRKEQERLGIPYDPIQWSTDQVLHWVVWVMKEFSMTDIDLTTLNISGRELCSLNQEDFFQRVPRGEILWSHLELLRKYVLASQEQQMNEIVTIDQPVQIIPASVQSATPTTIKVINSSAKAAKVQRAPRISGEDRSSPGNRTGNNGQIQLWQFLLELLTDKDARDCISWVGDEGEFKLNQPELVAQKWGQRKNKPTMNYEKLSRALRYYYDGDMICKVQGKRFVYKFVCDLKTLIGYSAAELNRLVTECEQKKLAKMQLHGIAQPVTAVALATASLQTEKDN
The gist of the method:
as §1

Another assay addresses T3, EHF (Homo sapiens, UniProt Q9NZC4 1-300).
T3 sequence: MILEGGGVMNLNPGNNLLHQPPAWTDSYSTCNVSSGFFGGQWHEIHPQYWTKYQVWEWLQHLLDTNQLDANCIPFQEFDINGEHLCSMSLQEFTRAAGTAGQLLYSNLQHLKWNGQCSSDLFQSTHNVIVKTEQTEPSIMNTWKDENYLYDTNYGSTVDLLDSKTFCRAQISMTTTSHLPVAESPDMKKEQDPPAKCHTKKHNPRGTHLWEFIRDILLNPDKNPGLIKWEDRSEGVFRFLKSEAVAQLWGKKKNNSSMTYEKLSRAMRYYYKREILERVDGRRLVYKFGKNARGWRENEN
In outline:
as §1

A further assay addresses T4, ELK3 (Homo sapiens, UniProt P41970 1-407).
T4 sequence: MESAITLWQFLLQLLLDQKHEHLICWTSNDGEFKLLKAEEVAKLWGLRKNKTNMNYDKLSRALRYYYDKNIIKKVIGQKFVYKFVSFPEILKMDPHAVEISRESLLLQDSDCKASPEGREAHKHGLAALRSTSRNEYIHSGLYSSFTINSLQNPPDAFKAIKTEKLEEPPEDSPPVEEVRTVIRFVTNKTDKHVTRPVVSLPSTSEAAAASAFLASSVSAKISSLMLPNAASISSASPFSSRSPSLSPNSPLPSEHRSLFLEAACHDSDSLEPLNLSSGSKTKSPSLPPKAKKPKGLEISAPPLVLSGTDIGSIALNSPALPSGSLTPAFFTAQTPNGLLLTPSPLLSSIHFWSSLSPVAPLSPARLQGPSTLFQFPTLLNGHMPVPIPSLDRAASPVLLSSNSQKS
In outline: as §1

For another assay, the target named is T5, SPIC (Homo sapiens, UniProt Q8N5J4 1-248).
T5 sequence: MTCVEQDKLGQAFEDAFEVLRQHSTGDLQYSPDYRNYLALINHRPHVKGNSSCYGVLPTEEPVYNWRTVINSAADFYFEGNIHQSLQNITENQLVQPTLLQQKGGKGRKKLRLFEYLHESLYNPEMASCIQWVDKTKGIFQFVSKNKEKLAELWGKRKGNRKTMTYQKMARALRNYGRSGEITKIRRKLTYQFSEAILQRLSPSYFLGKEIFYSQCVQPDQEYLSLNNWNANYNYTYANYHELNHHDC
The gist of the method: as §1

The next assay has as its target T6, ELK4 (Homo sapiens, UniProt P28324-2 1-405).
T6 sequence: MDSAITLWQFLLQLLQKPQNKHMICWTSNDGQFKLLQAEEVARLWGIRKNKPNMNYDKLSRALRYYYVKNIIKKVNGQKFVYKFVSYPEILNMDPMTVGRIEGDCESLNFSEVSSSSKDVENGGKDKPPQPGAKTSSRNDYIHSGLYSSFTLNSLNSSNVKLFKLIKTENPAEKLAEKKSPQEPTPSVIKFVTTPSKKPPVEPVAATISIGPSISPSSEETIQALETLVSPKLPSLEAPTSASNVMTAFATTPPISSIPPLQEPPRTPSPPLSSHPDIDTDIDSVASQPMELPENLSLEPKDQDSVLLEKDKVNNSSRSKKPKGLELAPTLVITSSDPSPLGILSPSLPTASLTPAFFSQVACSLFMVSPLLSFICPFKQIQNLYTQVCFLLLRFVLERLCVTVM
In outline: as §1

The target in the next assay is T7, ELF3 (Homo sapiens, UniProt P78545 1-371).
T7 sequence: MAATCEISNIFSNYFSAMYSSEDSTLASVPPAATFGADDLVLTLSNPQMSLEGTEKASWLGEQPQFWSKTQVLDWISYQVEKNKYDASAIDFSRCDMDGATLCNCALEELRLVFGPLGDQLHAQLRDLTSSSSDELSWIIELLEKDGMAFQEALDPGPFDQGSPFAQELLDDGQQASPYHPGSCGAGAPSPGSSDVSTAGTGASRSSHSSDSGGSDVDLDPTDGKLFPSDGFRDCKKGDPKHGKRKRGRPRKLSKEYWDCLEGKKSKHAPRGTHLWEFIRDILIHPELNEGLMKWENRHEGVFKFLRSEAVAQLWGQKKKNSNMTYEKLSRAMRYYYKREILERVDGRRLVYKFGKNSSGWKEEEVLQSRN
In outline:
as §1

The target of the next assay is ETV1 (Homo sapiens, UniProt P50549 1-477). In outline:
as §1

Another assay addresses T8, ERF (Homo sapiens, UniProt P50548 1-548).
T8 sequence: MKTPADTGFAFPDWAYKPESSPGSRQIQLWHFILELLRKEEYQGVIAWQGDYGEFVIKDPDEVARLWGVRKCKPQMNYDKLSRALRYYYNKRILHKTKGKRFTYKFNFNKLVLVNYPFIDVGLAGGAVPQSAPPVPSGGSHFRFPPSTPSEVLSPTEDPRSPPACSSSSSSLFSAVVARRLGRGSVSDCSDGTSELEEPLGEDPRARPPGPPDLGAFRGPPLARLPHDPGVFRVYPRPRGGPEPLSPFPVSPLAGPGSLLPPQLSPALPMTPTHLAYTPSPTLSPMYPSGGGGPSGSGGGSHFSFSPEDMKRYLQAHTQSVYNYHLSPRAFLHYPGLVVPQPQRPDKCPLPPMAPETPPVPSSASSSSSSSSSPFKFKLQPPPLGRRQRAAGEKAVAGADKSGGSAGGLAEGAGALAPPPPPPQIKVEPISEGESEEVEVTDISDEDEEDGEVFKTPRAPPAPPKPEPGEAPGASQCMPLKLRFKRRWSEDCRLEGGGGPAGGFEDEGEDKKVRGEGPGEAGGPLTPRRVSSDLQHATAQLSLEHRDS
In outline: as §1

The next assay concerns the target T9, ETV3L (Homo sapiens, UniProt Q6ZN32 1-361).
T9 sequence: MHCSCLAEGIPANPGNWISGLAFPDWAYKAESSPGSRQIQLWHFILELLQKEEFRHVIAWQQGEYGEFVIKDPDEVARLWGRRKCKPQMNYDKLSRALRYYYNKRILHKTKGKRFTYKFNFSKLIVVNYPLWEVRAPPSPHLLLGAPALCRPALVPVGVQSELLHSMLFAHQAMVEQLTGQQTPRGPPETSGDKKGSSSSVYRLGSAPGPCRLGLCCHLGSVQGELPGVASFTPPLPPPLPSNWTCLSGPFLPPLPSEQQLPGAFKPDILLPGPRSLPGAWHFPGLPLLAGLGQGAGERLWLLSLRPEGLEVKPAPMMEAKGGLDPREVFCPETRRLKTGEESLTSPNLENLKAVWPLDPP
In outline: as §1

The target of the next assay is T10, ETV7 (Homo sapiens, UniProt Q9Y603 1-341).
T10 sequence: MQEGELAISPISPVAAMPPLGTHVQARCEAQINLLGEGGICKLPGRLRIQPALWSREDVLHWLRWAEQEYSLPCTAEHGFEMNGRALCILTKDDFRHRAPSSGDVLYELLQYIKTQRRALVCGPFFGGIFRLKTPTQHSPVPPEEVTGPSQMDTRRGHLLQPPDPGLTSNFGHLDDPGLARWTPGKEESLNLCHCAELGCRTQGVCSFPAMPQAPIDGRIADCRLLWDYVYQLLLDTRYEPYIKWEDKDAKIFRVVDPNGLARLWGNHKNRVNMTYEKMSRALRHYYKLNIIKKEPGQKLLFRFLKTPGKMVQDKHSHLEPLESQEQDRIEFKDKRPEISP
The gist of the method:
as §1

A further assay has as its target T11, ETV3 (Homo sapiens, UniProt P41162-2 1-143).
T11 sequence: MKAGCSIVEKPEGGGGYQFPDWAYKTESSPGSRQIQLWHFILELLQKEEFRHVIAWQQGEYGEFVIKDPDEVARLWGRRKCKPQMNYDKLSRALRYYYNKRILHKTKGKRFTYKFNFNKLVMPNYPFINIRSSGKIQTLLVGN
The gist of the method: as §1

The target in another assay is ETV6 (Homo sapiens, UniProt P41212 1-452). The gist of the method:
as §1

Sequence of ETV6 (P41212 whole entry): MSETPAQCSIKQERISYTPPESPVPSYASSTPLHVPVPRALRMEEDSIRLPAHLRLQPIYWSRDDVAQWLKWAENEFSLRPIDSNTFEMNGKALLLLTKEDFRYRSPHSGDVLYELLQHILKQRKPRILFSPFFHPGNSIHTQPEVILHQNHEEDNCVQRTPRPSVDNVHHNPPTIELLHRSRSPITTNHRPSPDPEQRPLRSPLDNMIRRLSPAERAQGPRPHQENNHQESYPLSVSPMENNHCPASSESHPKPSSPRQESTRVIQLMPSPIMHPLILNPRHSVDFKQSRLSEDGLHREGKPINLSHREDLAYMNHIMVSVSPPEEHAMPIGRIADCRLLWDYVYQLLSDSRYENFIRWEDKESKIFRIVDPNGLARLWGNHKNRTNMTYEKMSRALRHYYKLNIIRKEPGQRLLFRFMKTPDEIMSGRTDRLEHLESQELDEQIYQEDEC
Sequence of ETV1 (P50549 whole entry): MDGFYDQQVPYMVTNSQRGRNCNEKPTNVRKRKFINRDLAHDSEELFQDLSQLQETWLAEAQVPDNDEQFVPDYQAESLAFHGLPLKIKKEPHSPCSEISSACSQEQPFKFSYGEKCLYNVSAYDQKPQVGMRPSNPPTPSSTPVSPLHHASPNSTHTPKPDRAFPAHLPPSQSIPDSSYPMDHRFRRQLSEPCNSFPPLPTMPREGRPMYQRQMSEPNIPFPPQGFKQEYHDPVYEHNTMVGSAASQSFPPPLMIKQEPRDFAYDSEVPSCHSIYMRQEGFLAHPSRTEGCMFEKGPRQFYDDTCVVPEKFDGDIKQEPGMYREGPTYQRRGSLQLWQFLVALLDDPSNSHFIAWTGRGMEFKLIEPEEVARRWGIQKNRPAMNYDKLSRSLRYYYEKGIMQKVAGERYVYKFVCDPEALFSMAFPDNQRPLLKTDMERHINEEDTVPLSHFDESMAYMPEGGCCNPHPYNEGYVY

For the sequence GTTTGT, the binding signal in the assay with FLI1 is 1.15 fold enrichment (6-mer frequency, TF over GST control); in the assay with GABPA it was 1.03 fold enrichment (6-mer frequency, TF over GST control); with EHF, 1.03 fold enrichment (6-mer frequency, TF over GST control); in the assay with ELK3 it was 1.06 fold enrichment (6-mer frequency, TF over GST control); with SPIC, 1.01 fold enrichment (6-mer frequency, TF over GST control); with ELK4, 1.19 fold enrichment (6-mer frequency, TF over GST control). For the same sequence, the binding signal in the assay with ELF3 was 1.07 fold enrichment (6-mer frequency, TF over GST control); in the assay with ETV1 it was 1.04 fold enrichment (6-mer frequency, TF over GST control); in the assay with ERF, 1.06 fold enrichment (6-mer frequency, TF over GST control); with ETV3L, 1.06 fold enrichment (6-mer frequency, TF over GST control); with ETV7, 1.11 fold enrichment (6-mer frequency, TF over GST control); with ETV3, 1.06 fold enrichment (6-mer frequency, TF over GST control). For the same sequence, in the assay with ETV6, the binding signal is 1.11 fold enrichment (6-mer frequency, TF over GST control).
